Source: PubChem
Compounds with a hit are over-represented: about 12% of the library has one in this group of screens.
HP1b binding inh = HP1-beta chromodomain-methylated histone interaction inhibition; AlphaScreen HP1-beta / biotin-H3K9me3 peptide binding; 0.56% of 390,000 active; Potency, µM (top dose mostly 114 µM), for inactives: at the top dose activity change, negative = inhibition, most hits filed as inhibitors; P83916; also: nearly all actives have a fitted effect of over 70% in size
Target sequence (P83916 whole entry, looked up): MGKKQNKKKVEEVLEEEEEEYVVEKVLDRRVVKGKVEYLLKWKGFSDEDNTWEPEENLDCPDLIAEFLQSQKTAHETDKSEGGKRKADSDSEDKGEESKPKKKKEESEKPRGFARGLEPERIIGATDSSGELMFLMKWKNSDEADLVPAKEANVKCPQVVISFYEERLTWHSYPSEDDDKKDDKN
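HP1-beta protein (50 nM final) preincubated 30 min at room temperature with biotinylated H3(1-18)K9me3 peptide (50 nM) in PBS pH 7.4, 0.01% Tween-20, then compound added for 30 min. AlphaScreen streptavidin donor/nickel chelate acceptor beads (10 ug/mL final), 30 min dark, luminescence read.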
JMJD2A Tudor inh = inhibitors of human JMJD2A Tudor domain | O75164 | AlphaScreen JMJD2A-Tudor / H3K4me3 peptide binding | Potency, µM (titrated, usually from 114 µM), for inactives: top-dose activity change, negative = inhibition, usual class: inhibitors | 4.4% of 390,000 active; also: % is scaled to controls: 0 for no effect and ±100 for the full control effect; nearly all actives have a fitted effect of over 50% in size
G9a block = inhibitors of human histone lysine methyltransferase G9a; Q96KQ7; G9a H3K9 monomethylation, AlphaScreen, 2 h; Potency, µM (highest dose often 102 µM), without a hit: top-dose activity, negative = inhibition, most hits filed as inhibitors; 8.8% of 350,000 active; AID 504332; also: % is scaled to controls: 0 for no effect and ±100 for the full control effect; nearly all actives have a fitted effect of over 75% in size
Target sequence (Q96KQ7 913-1193 limits assumed): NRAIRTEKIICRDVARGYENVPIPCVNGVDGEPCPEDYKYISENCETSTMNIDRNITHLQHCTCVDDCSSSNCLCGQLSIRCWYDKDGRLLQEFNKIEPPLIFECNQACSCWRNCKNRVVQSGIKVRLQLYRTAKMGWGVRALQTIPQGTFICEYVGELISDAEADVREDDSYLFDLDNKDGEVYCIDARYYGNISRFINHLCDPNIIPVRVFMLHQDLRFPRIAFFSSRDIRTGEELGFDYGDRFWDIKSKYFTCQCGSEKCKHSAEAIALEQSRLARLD
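Using a bead-based AlphaScreen, monomethylated H3K9 product from 2 h room-temperature reactions (G9a 20 nM, peptide 500 nM, SAM 20 uM) was detected with 0.5 ug/mL rabbit anti-H3K9me1 antibody.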
BAZ2B inh = inhibitors of human BAZ2B bromodomain; Q9UIF8; AlphaScreen BAZ2B-H3K14Ac peptide displacement; Potency, µM (doses to about 114 µM), inactives show at the highest dose activity change, negative = inhibition, actives largely listed as inhibitors; 4.4% of 360,000 active; AID 504333; also: % is scaled to controls: 0 for no effect and ±100 for the full control effect; nearly all actives have a fitted effect of over 60% in size
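AlphaScreen luminescence quantifies BAZ2B engagement of H3K14Ac peptide; the protein and biotinylated peptide are both at 50 nM final, buffer PBS pH 7.4 with 0.01% Tween-20, all steps at room temperature.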
Sfp inh = blocks B. subtilis Sfp PPTase activity | Q9F4F7 | Biochemical Sfp PPTase activity, qHTS | Potency, µM, for the others: largest response in the series, negative = inhibition, hits mostly inhibitors | 3.5% of 310,000 active;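 also: the enzyme is Sfp with the accession as filed and its product quenches rhodamine fluorescence; 0% = enzyme reaction without inhibitor and -100% = no enzyme wells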
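With Hepes-Na pH 7.6 buffer containing 10 mM MgCl2, Sfp (15 nM) modified BHQ-2-YbbR (12.5 uM) using rhodamine-CoA (5 uM). Two reads 30 minutes apart at 525/598 nm yielded each well's rate.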
L3MBTL1 inh = L3MBTL1 (human) inhibition; Q9Y468; AlphaScreen L3MBTL1–H3K9me1 peptide binding; Potency, µM (highest dose often 57.1 µM), for the others: at the highest dose activity, negative = inhibition, most hits filed as inhibitors; 0.66% of 230,000 active; also: % is scaled to controls: 0 for no effect and ±100 for the full control effect; nearly all actives have a fitted effect of over 60% in size
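L3MBTL1 (50 nM) pre-complexed 30 min with biotinylated H3(1-15)K9me1 peptide (75 nM), then compounds added for 30 min at room temperature; AlphaScreen streptavidin donor/nickel chelate acceptor beads (10 ug/mL final) read after 30 min dark incubation.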
The depositor's hits bear a star; u = inconclusive; x = no result shown; [ ] = remark or other dose. Calls follow the shape of the dose curve; as a rule, active = well fitted curve in the direction sought with a large enough effect; inconclusive = small, poorly fitted or top-dose-only effect, or another doubt; inactive = no such curve, though single readings can be large; an effect the other way counts as inactive or inconclusive. Potency is read from the fitted curve at half-maximal effect.

SMILES | HP1b binding inh | JMJD2A Tudor inh | G9a block | BAZ2B inh | Sfp inh | L3MBTL1 inh
Cc1nnc(SC2CC(=O)N(c3ccccc3)C2=O)s1 (stereo unspecified) | -7% | 12% | 8.9µM* | 2% | 35µM* | 1%
O=C(CN1CCC(NC(=O)C2CCCCC2)CC1)Nc1ccccc1 | -27%[57 µM] | 0.89µM* | x | x | x | x
COc1cc2c(cc1OC)CN(CCOc1ccc(Br)cc1)CC2 | 24% | -25% | -19% | -24% | -4% | x
CCN(CC)CCNC(=O)c1ccc2c(=O)n3nc(Nc4cccc(Cl)c4C)sc3nc2c1 | 2% | u | u | u | x | x
O=C(Nc1ccc(S(=O)(=O)Nc2nccs2)cc1)C1=NN(c2ccccc2)C(=O)CC1 | 19% | -18% | 45µM* | -8% | 4% | -6%
CC1Sc2ccc(C(=O)N3CCCC(C(F)(F)F)C3)cc2NC1=O (stereo unspecified) | 32% | -13% | 9% | 6% | x | 2%
O=C(Nc1ccc2oc(=O)ccc2c1)c1ccc(-c2cccc([N+](=O)[O-])c2)o1 | -1% | -32% | u | 35µM* | 1% | -12%
O=C(C1CCC(Cn2c(=O)c3sccc3n(Cc3ccc(F)cc3)c2=O)CC1)N1CCOCC1 (stereo unspecified) | 34% | -13% | -3%[59 µM] | -11% | x | x
O=C(/C=C/c1cccc([N+](=O)[O-])c1)N1CCN(S(=O)(=O)c2cccs2)CC1 | -27% | -28% | -33% | u | 11% | -2%
CCC(CC)c1nnc(NC(=O)c2ccc3c(c2)OCO3)s1 | u | -18% | 22µM* | -11% | 45µM* | x
Oc1ccc(/C=C/c2nc(-c3ccccc3O)n(-c3ccccc3)n2)c(O)c1 | 1% | u | u | 32µM* | x | x
CC(C)Cn1cc(NC(=O)N2CCN(c3cccc(Cl)c3)CC2)c2ccccc2c1=O | 17% | -20% | -29%[59 µM] | 1%[57.1 µM] | x | x
CC1(C)c2[nH]c3ccccc3c2C[C@H]2C(=O)N(CCCO)CC(=O)N21 | 22% | 6% | 6% | 3% | 8% | x
COCCN=c1scc(-c2ccc3c(c2)NC(=O)CO3)n1/N=C(\C)c1ccc(O)cc1 | u | 22µM* | x | 28µM* | 89µM* | u
Cc1cc(=O)[nH]c(SCC(=O)Nc2nc3ccccc3s2)n1 | 28% | -23% | 32µM* | u | 79µM* | x
Cc1cc(C2=NNC(=NC3CC3)SC2)c(C)n1Cc1ccco1 | -21% | u | 25µM* | u | u | 5%
CC1=NN(c2ccccc2)C(=O)/C1=C/c1cc(C)n(C2CC2)c1C | 26% | -35%[11.4 µM] | 7%[12.7 µM] | u | 19% | -5%
C/C(=N\OCC(=O)OCC(=O)N(C)c1ccccc1)c1ccc2c(c1)OCO2 | 35% | 5% | 9%[12.7 µM] | 79µM* | x | 4%
C=CCNc1nc(C(=O)OCC(=O)Nc2ccc(S(N)(=O)=O)cc2)cs1 | 0% | u | -36% | 89µM* | x | -24%
COc1cc(/C=C2/SC(=O)N(Cc3ccccc3)C2=O)ccc1OCc1ccncc1 | 19% | u | -8%[12.7 µM] | -33% | -6% | x
CCN(CCn1cccn1)Cc1c(C(=O)N2CCCCCCC2)nc2ccc(Cl)cn12 | 22% | -11% | 79µM* | -22% | -16% | -20%
COc1ccc2c(c1)C(NC(C)=O)C(=O)N2C (stereo unspecified) | 62% | -3% | u | -2% | -6% | 3%
CC1CCN(CC(=O)Nc2ccc(S(=O)(=O)NC3CC3)cc2)CC1 | u | 20µM* | 14µM* | 50µM* | 12% | x
COc1cc(/C=C/CN2CCN(CCC(C)C)C(CCO)C2)ccc1O (stereo unspecified) | 21% | -25% | 71µM* | -21% | -1% | -4%
COc1ccc(S(=O)(=O)Nc2ccc3c(c2)sc(=O)n3C)cc1Cl | 12%[57 µM] | -19% | -24%[59 µM] | -9% | x | x
SMILES | HP1b binding inh | JMJD2A Tudor inh | G9a block | BAZ2B inh | Sfp inh | L3MBTL1 inh
C/C(=N\Nc1ccc(C(=O)c2c(C)cc3ccccn23)cc1[N+](=O)[O-])c1ccc(O)cc1 | u | u | u | u | 20µM* | x
CCN1/C(=C/c2cc[n+](C)cc2)C=Cc2cc(C)ccc21 | u | u | 2.2µM* | u | u | -9%
COc1ccc(N2CC(C(=O)Nc3nnc(SCC(=O)c4ccccc4)s3)CC2=O)cc1 (stereo unspecified) | 11% | -16% | 13µM* | -2% | 28µM* | -10%
Fc1cccc(/C=N/Nc2nncc3ccccc23)c1 | 17% | 20µM* | 11% | -34% | -9% | x
COc1ccccc1-c1nnc(SCC(=O)c2ccc(Cl)cc2)n1-c1ccccc1 | 14% | -26% | -44%[59 µM] | -28% | x | x
Cc1cc(C)cc(NC(=O)CSc2nccn2-c2ccccc2)c1 | 13%[57 µM] | u | u | u | x | x
O=C(C1CCCN(Cc2ccc([N+](=O)[O-])cc2)C1)N1CCCCC1 (stereo unspecified) | u | 25µM* | 28µM* | 56µM* | -15% | x
Cc1cc(C)c2c(CC(=O)Nc3nnc(CC(C)C)s3)coc2c1 | 4% | -8% | u | -17% | x | x
CCN(CC)CCN1C(=O)C(=O)/C(=C(/O)c2ccc(F)cc2)C1c1ccncc1 (stereo unspecified) | 28% | -21% | 11%[59 µM] | -4% | 8% | 8%
Cc1ccccc1C(=O)N1CCC(C(=O)Nc2ccccc2Cl)CC1 | 25% | 1% | 31% | 2% | 2% | x
Cc1cc(=O)[nH]c(SCC(=O)Nc2nnc(SCc3ccccc3)s2)n1 | -6% | -11%[11.4 µM] | -6% | -39% | 2% | x
CCOc1ccc2oc(=O)cc(CN3CCN(C(=O)c4ccc(Cl)cc4)CC3)c2c1 | 26% | -20% | -30%[59 µM] | -13% | x | x
CC1=CC(C)(C)Nc2cc(C)c(C)cc21 | u | 50µM* | 32µM* | 50µM* | u | -16%
CCN(CC)C(=O)C1CCCN(C/C(C)=C/c2ccccc2)C1 (stereo unspecified) | u | 1.6µM* | 16µM* | 50µM* | 79µM* | -10%
COc1cccc([C@@H]2Oc3ccc(OC)cc3C[C@H]2OC(=O)NS(=O)(=O)c2ccc(C)cc2)c1 | x | x | x | x | -5% | x
O=C(COC(=O)Cc1c[nH]c2ccccc12)Nc1ccccc1 | 1% | -17% | 13%[59 µM] | -29% | 9% | -2%
Cc1ccc(NC(=O)Cn2cc(C(=O)C3CCCCC3)c3ccccc32)c(C)c1 | -8% | -11% | -5%[59 µM] | -33% | x | x
O=C(Cn1c(-c2cccs2)cc2ccccc21)NCCCN1CCN(c2cccc(Cl)c2)CC1 | 37% | u | u | 25µM* | x | x
